Most compounds without a hit are left out; they make up all but 1.1% or so of the library.
OTUD3 block = human OTUD3 deubiquitinase inhibition; Q5T2D3; purified OTUD3, Ub-rhodamine fluorescence, 2 h; inhibition, % at 25 µM; 47,000 compounds, 0.7% hits; AID 1645858
UCHL1 block = inhibitors of human UCHL1 deubiquitinase; P09936; purified UCHL1, Ub-rhodamine cleavage fluorescence; inhibition, % at 20 µM; 47,000 compounds, 0.2% hits; AID 1645859
USP7 inh = inhibitors of human USP7 deubiquitinase; AID 1645854; purified USP7, Ub-rhodamine cleavage fluorescence; inhibition, % at 20 µM; 47,000 compounds, 0.3% hits
Target sequence (Q93009 whole entry, looked up): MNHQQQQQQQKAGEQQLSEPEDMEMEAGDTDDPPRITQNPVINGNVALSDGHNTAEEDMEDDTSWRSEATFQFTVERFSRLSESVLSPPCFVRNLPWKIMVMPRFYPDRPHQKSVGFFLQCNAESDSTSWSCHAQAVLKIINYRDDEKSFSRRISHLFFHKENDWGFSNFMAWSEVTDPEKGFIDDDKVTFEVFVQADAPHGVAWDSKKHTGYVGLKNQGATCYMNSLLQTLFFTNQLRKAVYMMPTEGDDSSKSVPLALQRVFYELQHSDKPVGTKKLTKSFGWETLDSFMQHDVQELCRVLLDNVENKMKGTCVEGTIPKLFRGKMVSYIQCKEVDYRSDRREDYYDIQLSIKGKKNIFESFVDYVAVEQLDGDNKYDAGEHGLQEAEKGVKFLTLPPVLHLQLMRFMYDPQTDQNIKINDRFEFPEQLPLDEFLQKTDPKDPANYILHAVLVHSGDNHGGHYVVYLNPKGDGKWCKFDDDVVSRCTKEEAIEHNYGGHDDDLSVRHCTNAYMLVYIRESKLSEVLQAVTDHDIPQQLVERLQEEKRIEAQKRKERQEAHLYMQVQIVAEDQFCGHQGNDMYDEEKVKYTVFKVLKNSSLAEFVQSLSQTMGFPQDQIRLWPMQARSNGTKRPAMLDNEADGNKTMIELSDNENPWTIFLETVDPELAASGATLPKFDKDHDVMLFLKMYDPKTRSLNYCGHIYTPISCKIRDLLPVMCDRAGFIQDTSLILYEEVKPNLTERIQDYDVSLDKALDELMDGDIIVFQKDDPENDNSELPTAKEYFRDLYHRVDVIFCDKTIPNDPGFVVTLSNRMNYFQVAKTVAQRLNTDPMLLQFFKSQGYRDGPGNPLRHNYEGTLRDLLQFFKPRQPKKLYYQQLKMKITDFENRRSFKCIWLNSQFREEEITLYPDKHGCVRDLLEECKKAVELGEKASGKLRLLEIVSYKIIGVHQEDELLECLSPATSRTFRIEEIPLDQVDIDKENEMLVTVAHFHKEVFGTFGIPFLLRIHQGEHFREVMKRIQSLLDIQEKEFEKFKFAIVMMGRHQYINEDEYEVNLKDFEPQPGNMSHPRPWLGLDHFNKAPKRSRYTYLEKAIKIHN
An asterisk follows results filed as active. Cut-off read from the data, not from the text of the source: active = inhibition above about 30%; inactive = the rest.

SMILES	OTUD3 block	UCHL1 block	USP7 inh
O=C1CCCc2cc(S(=O)(=O)NCCCc3ccco3)ccc2N1	-12	-2	-30
Cc1ccc(-c2ccc(N3CCOCC3)nn2)cc1S(=O)(=O)N1CCOCC1	-9	-5	-9
O=C1C[C@@H](O)[C@H](O)[C@@]23O[C@@]12C1(Oc2cccc4cccc(c24)O1)[C@@H]1O[C@@H]1[C@@H]3O	33*	0	-24
C[C@@H]1CO[C@@H]2C3=C(C(=O)C=CC3=O)[C@H]3OC(=O)[C@@H]4CCC5[C@@H]1CCC52C34 (stereo not given in full)	59*	11	-34
O=C(NCCCN1CCC(Cc2ccccc2)CC1)c1nnc(CS(=O)(=O)c2ccccc2)o1	-12	-4	4
CCC/C=C\C#CC/C=C\CCCCCCCC(=O)O	58*	69*	59*
CC(=O)C1=C(O)[C@@]2(O)C(=O)c3c(c(C)c4ccc(C)c(O)c4c3O)C[C@H]2[C@@H](N)C1=O	51*	53*	50*
NC(=O)c1nc(-c2cccnc2)nc2c1[nH]c(=O)n2-c1ccc2c(c1)OCO2	48*	1	7
COc1ccc(CC(=O)N2CCC3(CC2)N=C(c2ccc(C)cc2)C(=O)N3)cc1	5	1	-3
Cn1cccc1Cc1nnc(SCC(=O)Nc2cccc([N+](=O)[O-])c2)n1CCc1ccccc1	7	2	-51
C1CCc2nnc(C3CC34CCN(Cc3nc(C5CC5)no3)CC4)n2CC1 (stereo not given)	13	3	3
O=C(Oc1cc(O)cc2c1C[C@@H](OC(=O)c1cc(O)c(O)c(O)c1)[C@@H](c1cc(O)c(O)c(O)c1)O2)c1cc(O)c(O)c(O)c1	73*	11	15
O=C(c1cc(Cl)ccc1Cl)N1CCN(c2ccc3nnc(-c4ccco4)n3n2)CC1	8	4	4
CC(Sc1nnc(-c2ccccc2F)n1Cc1ccccc1)C(=O)N1CCc2ccccc21 (stereo not given)	25	5	-2
Cc1cccc(CC(=O)N2CCN=C2SCc2ccccc2)c1	8	5	5
Fc1ccc(-c2ccc3nnc(SCc4ccccn4)n3n2)cc1	14	0	1
CCCCCC1OC(=O)c2c(C)cccc2Oc2ccc(O)c(CO)c2/C=C/C1O (stereo not given)	20	14	-15
COc1ccccc1CNC(=O)C1c2ccccc2C(=O)N1Cc1ccc(C)cc1 (stereo not given)	52*	3	-12
Nc1cc(-c2cc(-c3ccccc3)c(C(F)(F)F)s2)[nH]n1	-3	-1	0
Cc1ccccc1Cn1cc(SCC(=O)Nc2ccc3c(c2)OCCO3)c2ccccc21	23	7	7
O=C(COc1ccc(C2CCCCC2)cc1)Nc1ccc(-c2nn3cnnc3s2)cc1	46*	1	8
O=S(c1ccc2ccccc2c1)c1cnns1 (stereo not given)	34*	2	-3
Nc1cc(C2CCN(C(=O)c3nccc4ccccc34)CC2)no1	2	-4	0
CC(NC(=O)c1ccc(-c2nnc(-c3ccccc3)o2)cc1)c1ccc(S(C)(=O)=O)cc1 (stereo not given)	36*	6	9
O=C(NCc1ccc(F)cc1)N1CCc2ccccc2C1	4	2	-5
SMILES	OTUD3 block	UCHL1 block	USP7 inh
CC(c1ccccc1)N1CC(O)=C(c2nc3ccccc3s2)C1=N (stereo not given)	7	0	30*
O=C(Nc1ccc(F)cc1)Nc1ccccc1OCc1cc(=O)n2ccccc2n1	33*	-1	5
CC1=CC2C(=O)OC3CC(C/C=C(\C)CC(C)/C=C/C=C4\COC([C@@H]1O)C42O)O[C@@]1(CCC(C)C(C(C)C)O1)C3 (stereo not given in full)	-9	13	18
CCN1C(=O)C2CN(C(=O)c3ccc(F)c(C(F)(F)F)c3)CCN2C1=O (stereo not given)	-4	-1	0
c1ccc(-c2nnc(C(c3ccccc3)N3CCC4(CC3)OCCO4)o2)cc1 (stereo not given)	0	1	-4
CC(OC(=O)c1cccc(N(C)C)c1)C(=O)Nc1sccc1C(N)=O (stereo not given)	-2	-1	-4
CC(C)(C)c1cc(C(=O)N2CCOCC2c2ccn[nH]2)n[nH]1 (stereo not given)	-14	-7	0
COc1ccc(-c2coc3cc(O[C@@H]4O[C@H](CO)[C@@H](O)[C@H](O)[C@H]4O)ccc3c2=O)cc1	3	8	6
COc1ccc(-c2cc3nc([C@H](C)NC(=O)COc4ccccc4F)nn3cn2)cc1	23	7	27
Cc1ncncc1C(=O)N1CCCC(c2ncc(Cc3cccc(F)c3)o2)C1 (stereo not given)	21	1	1
CCCCCN1C(=O)C(C(=O)Nc2ccccn2)C(=O)c2ccccc21 (stereo not given)	0	5	4
COc1ccc(C(=O)CCN2CCOCC2)cc1[N+](=O)[O-]	36*	5	-1
O=C(c1cc(F)ccc1-n1cnnn1)N1CCN(c2ccccn2)CC1	2	-2	3
O=C(COC(=O)c1ccc(F)cc1)Nc1ccc2[nH]c(=O)[nH]c2c1	10	5	12
Cc1cccc(OCC2=NN3C(=N)/C(=C\c4cc(C)n(-c5cccc(F)c5)c4C)C(=O)N=C3S2)c1	-91	-33	-26

Bioassay records as filed in PubChem BioAssay.
